# Most compounds without a hit are left out; they make up all but 3.1% or so of the library.
# GoLoco inh red: blocks human Gai1 binding to RGS12 GoLoco peptide, red readout; P63096; Gai1:RGS12 GoLoco peptide FP, rhodamine, 10 min; Potency, µM (series often up to 61.6 µM), for the others: at the highest dose activity, negative = inhibition, most hits filed as inhibitors; 230,000 compounds, 0.44% hits; AID 880; active = well fitted inhibition curve with a large enough effect, not every such curve was filed as active; inactive = no such curve, though single readings can be large or run the other way; also: nearly all actives have a fitted effect of over 30% in size
# Target sequence (P63096 whole entry, looked up): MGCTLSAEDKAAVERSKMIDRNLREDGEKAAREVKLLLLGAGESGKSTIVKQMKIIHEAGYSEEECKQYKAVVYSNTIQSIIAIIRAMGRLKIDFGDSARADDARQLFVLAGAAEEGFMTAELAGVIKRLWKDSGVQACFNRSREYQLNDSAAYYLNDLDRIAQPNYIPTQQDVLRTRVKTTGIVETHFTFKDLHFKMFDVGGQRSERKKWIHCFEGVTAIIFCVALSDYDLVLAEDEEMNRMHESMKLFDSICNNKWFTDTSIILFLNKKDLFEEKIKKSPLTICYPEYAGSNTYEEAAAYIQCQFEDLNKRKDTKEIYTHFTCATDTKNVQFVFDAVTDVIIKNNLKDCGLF
# TR SRC2 fluor cs: alters Texas Red total fluorescence, flagging assay interference; TRb/SRC2 Texas Red total fluorescence interference; Potency, µM (titrated, usually from 106 µM), inactives show at the top dose fluorescence change, negative = quenching; 280,000 compounds, 0.29% hits; AID 1479; active = well fitted curve in either direction with a large enough effect; inconclusive = small, poorly fitted or top-dose-only effect
#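 Human TRβ ligand-binding domain (0.6 uM) and Texas Red SRC2 peptide (20 nM) in Tris buffer with 1 uM T3 and 5% DMSO were incubated with pinned compound for 5 hr at ambient temperature. Total fluorescence was computed as S + 2P (555/632 nm).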
# Tau fibril FP: tau fibrillization inhibition (FP); P10636; K18 P301L tau heparin fibrillization, Alexa594 FP, 6 h; Potency, µM (titrated, usually from 57.7 µM), without a hit: top-dose activity, negative = inhibition, usual class: inhibitors; 280,000 compounds, 0.39% hits; AID 1468; also: nearly all actives have a fitted effect of over 55% in size
# Target sequence (P10636 561-689 P618L limits assumed): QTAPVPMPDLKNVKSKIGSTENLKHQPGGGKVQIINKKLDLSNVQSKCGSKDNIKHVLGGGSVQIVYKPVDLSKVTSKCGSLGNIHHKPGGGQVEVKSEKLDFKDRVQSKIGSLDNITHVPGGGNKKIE
#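 K18 P301L tau (15 uM unlabeled/0.24 uM Alexa 594-labeled, final) + compound + heparin 20 uM final; 100 mM NaOAc pH 7; 6 hr 37 C; ThT 30 uM final added, 1 hr RT; FP ex 555/em 632 nm.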
# Tau fibril ThT: tau fibrillization inhibition (ThT binding); 270,000 compounds, 2.1% hits; Potency, µM (titrated, usually from 57.4 µM), for inactives: at the top dose activity, negative = inhibition, most hits filed as inhibitors; AID 1460; recombinant tau K18 P301L, heparin-induced fibrillization, ThT fluorescence; P10636; also: nearly all actives have a fitted effect of over 55% in size
#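 K18 P301L tau (15 uM + 0.24 uM Alexa 594-tagged), heparin 20 uM, NaOAc pH 7, 6 h 37 C; ThT 30 uM, 1 h RT, ex 450/em 510 nm.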
# TRb-SRC2 inh: disrupts binding of human TR beta to SRC2; Potency, µM (top dose mostly 106 µM), for inactives: at the highest dose activity change, negative = inhibition, most hits filed as inhibitors; AID 1469; 280,000 compounds, 0.065% hits; P10828; TRbeta-SRC2 peptide binding, fluorescence polarization; receptor liganded with 1 µM T3;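 also: plate controls were bound peptide for no effect and peptide without receptor for full effect; nearly all actives have a fitted effect of over 50% in size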
#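 Fluorescence polarization of 20 nM Texas Red SRC2 peptide (20-aa NR interaction domain) bound to 0.6 uM human TRb ligand-binding domain, with 1 uM T3, after 5 hr at ambient temperature; inhibition seen as decreased polarization.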
# Tau fluor counter: counter-screen for tau fibril formation inhibitors; AID 1463; tau K18 P301L (four-repeat tau fragment) Alexa594 fluorescence, heparin fibrillization; Potency, µM (highest dose often 57.7 µM), without a hit: at the top dose activity change, negative = decrease; 280,000 compounds, 0.93% hits; also: nearly all actives have a fitted effect of over 55% in size
#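 Human K18 P301L tau (15 uM unlabeled plus 0.24 uM Alexa 594-labeled, final) in 100 mM sodium acetate pH 7 was mixed with compound and 20 uM heparin and incubated 6 hr at 37 C.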
# An asterisk follows results filed as active; u = inconclusive; x = no result given; ! = not confirmed by another sample; [ ] = another dose, or the depositor's remark. Unless noted, calls follow the shape of the dose curve; as a rule, active = well fitted curve in the direction sought with a large enough effect; inconclusive = small, poorly fitted or top-dose-only effect, or another doubt; inactive = no such curve, though single readings can be large; an effect the other way counts as inactive or inconclusive. Unless noted, % is scaled to controls: 0 for no effect and ±100 for the full control effect; potency is read from the fitted curve at half-maximal effect.
SMILES,GoLoco inh red,TR SRC2 fluor cs,Tau fibril FP,Tau fibril ThT,TRb-SRC2 inh,Tau fluor counter
CC(C)(C)C(=O)[C@@H]1[C@@H]2C(=O)N(c3ccc4c(c3)OCCO4)C(=O)[C@@H]2C2c3ccccc3C=CN21 (some centres undefined),-7%,-3%,u,28µM*,-11%,u
COc1ccc(CNC(=O)c2cc3c(=O)n(C)c4ccccc4c3n2C)cc1,x,-4%,-7%,0%,3%,-8%
O=[N+]([O-])c1cc(Br)c(O)c(/C=N/Nc2nnnn2-c2cccc3ccccc23)c1,7%,-19%,u,16µM*,12%,u
Cc1ccc(C(=O)CNc2cccc([N+](=O)[O-])c2)cc1,2%,-3%,-1%,u,-2%,-11%
O=C(O)Cc1ccc(N=Cc2c(O)ccc3ccccc23)cc1,6%,1%,-10%,u,3%,-10%
Cn1c(O)c(N=Nc2ccc(F)cc2)c2ccccc21,-14%,-2%,-6%,13µM*,4%,-12%
Cc1cc(=O)n(CC(=O)NC(C)c2ccccc2)c2c1c(C)nn2-c1cccc(F)c1 (centres undefined),x,251µM*[quencher],-4%,-3%,-23%,-9%
CN(C)c1ccc(N=Nc2ccccc2C(=O)OCC(=O)Nc2ccccc2C(F)(F)F)cc1,2%,0%,u,5µM*,0%,u
CC1=NN(c2ccccc2)C(=O)/C1=C\c1ccc(Oc2ccc([N+](=O)[O-])cc2[N+](=O)[O-])cc1,1%,-7%,u,14µM*,-22%,14µM*[quencher]
CCOC(=O)/C(C(=O)Nc1ccccc1Cl)=C1/NC(C)(C)Cc2ccccc21,2%,-2%,-8%,-12%,-19%,-10%
CCOc1ccc(S(=O)(=O)NCc2cccnc2)cc1C,3%,3%,0%,-4%,6%,-1%
CCN(CC)S(=O)(=O)c1ccc2c(c1)nc(CCC(=O)Nc1cccc(C(F)(F)F)c1)n2CC,7%,-1%,-10%,-9%,0%,-28%
O=C(CSC1=NS(=O)(=O)c2ccccc21)Nc1ccccc1,-26%,2%,u,32µM*,-6%,-16%
O=C(Nc1cccc([N+](=O)[O-])c1)Nc1cccc([N+](=O)[O-])c1,2%,-5%,-14%,u,7%,u
Cc1ccc(NS(=O)(=O)c2ccc(N3CCN(c4ccc(O)cc4)CC3)c([N+](=O)[O-])c2)c(C)c1,-15%,0%,8%,14µM*,3%,11µM*[quencher]
CN(C)c1ccc(Nc2nc(N)c([N+](=O)[O-])c(N3CCOCC3)n2)cc1,-18%,-8%,7%,16µM*,3%,u
CCOc1ccccc1NC(=O)c1c(NCc2sccc2C)sc2c1CCCCC2,x,1%,-12%,u,-3%,-23%
Cc1ccc(NS(=O)(=O)c2cc(C(=O)O)ccc2Cl)c(C)c1,-34%,-3%,-4%,4%,5%,-2%
COC(=O)/C(=C(/F)Sc1cc(C)c(O)c(C)c1)C(F)(F)F,-15%,2%,u,u,-6%,13µM*[quencher]
CCOP(=O)(OCC)C(C)(C)NC(=O)c1cc([N+](=O)[O-])cc([N+](=O)[O-])c1,5%,-2%,-1%,-13%,-1%,-7%
C=CCOc1ccc2c(=O)n(C)c3ccccc3c2c1,x,1%,x,x,8%,x
CC(C)C(=O)OCC(=O)Nc1ccc(N=Nc2ccccc2)cc1,10%,-12%,u,7.9µM*,2%,u
Cn1ccnc1Sc1cc(NCCCO)c([N+](=O)[O-])c2nonc12,-12%,-1%,-13%,4.5µM*,0%,u
CCOC(=O)c1ccc(N2CSC3=C(C#N)C(c4ccc(OC)cc4OC)CC(=O)N3C2)cc1 (centres undefined),-17%,-5%,-7%,25µM*,4%,u
COC(=O)c1ccc(NC(=O)COc2ccccc2OC)cc1,4%,-1%,3%,u,-6%,-5%
SMILES,GoLoco inh red,TR SRC2 fluor cs,Tau fibril FP,Tau fibril ThT,TRb-SRC2 inh,Tau fluor counter
CC12CC(c3ccccc3O1)N(C(=O)c1ccco1)C(=S)N2c1ccc(F)cc1 (centres undefined),16%,-1%,3%,-16%,5%,-15%
CC(=O)n1cc(/C=N/NC(N)=S)c2ccccc21,13%,1%,4%,-22%,-5%,-8%
O=C(c1ccco1)[C@@H]1[C@@H]2C(=O)N(c3ccccc3)C(=O)[C@@H]2C2c3ccccc3C=CN21 (some centres undefined),57%,4%,u,25µM*,-29%,-29%
O=C(Cc1ccccc1)Nc1ccc(NC(=O)c2cccc(Cl)c2)cc1,7%,0%,-7%,0%,-2%,-2%
O=C1CSc2ccccc2N1Cc1ccc(F)cc1,-18%,0%,-6%,-1%,-24%,-12%
CCC(=O)N1CCc2cc(Br)cc(S(=O)(=O)N3CCCC(C(=O)NCc4cccc(OC)c4)C3)c21 (centres undefined),x,0.0079µM*[quencher],4%,u,-10%,-28%
COc1ccc(NC(=O)Cc2coc3cc(C)ccc23)cc1S(=O)(=O)N1CCOCC1,21%,9%,1%,-9%,0%,-26%
CSc1ncc(CN2CCc3c([nH]c4ccccc34)C2c2cccc(O)c2)cn1 (centres undefined),7%,-2%,2%,-18%,-7%,16µM*[quencher]
CCOC(=O)C1(C)C=C(Nc2ccc(OC)cc2)C(=O)N1c1ccccc1 (centres undefined),x,-1%,-6%,u,0%,u
O=C(Nc1ccc(F)c(F)c1)c1ccc(F)c(S(=O)(=O)N2CCC3(CC2)OCCO3)c1,11%,0%,u,1%,-5%,u
COCCCNC(=O)CSC1=Nc2ccccc2C2=NC(c3ccccc3)C(=O)N12 (centres undefined),-2%,-1%,-8%,0%,1%,-5%
CCOC(=O)c1c(-c2ccccc2)nc2ccc(C)cn12,9%,-1%,-4%,-11%,2%,-8%
O=C(NC(CSCc1ccccc1)C(=O)N/N=C/c1ccc(O)cc1O)c1ccc([N+](=O)[O-])cc1 (centres undefined),6%,-1%,u,u,-2%,13µM*[quencher]
O=C1c2cccc3cccc(c23)C(=O)N1/N=C/c1ccc(O)cc1O,9%,-4%,-9%,-9%,10%,-20%
O=C1NC2=C(C(=O)c3ccccc32)C(c2ccccc2)N1 (centres undefined),-2%,-1%,u,22µM*,-7%,-22%
CCCCOc1ccc(C(=O)CCN2CCOCC2)cc1,1%,-4%,u,u,5.6µM*,-10%
Nc1ccc2nc(-c3ccc(O)cc3)sc2c1,x,79µM*[quencher],3%,7.9µM*,-15%[53 µM],u
CCSc1nnc2c(n1)OC(CC)N(C(C)=O)c1ccccc1-2 (centres undefined),x,-5%,-3%,-4%,6%,-5%
COc1ccc(Cn2c(O)c(C=Nc3ccccc3)c3ccccc3c2=O)cc1,8%,-5%,u,-3%,3%,u
CC(=O)c1ccc2c(c1)Nc1ccccc1S2,9%,1%,u,u,4%,u
COC(=O)CCC(=O)OC1(C)C(=O)C2=COC(c3ccc(OC)cc3)=CC2=C(Br)C1=O (centres undefined),11%,0%,u,13µM*,1%,-10%

# Source: PubChem BioAssay
